Bioassay records deposited in PubChem by University of Kansas High Throughput Screening Laboratory.
This is a sample that favours compounds with a hit; in the whole collection about 3.6% have one here.
mHTT CaM bind – inhibitors of human mutant huntingtin-calmodulin interaction. P42858. AlphaScreen His-mHTT/GST-CaM binding, luminescence. inhibition, % at 15 µM. hit rate 3.6% among 190,000. AID 1671202;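 also: 0% = both proteins with DMSO and 100% = one protein alone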
Pf apPOL block – Pf-apPOL DNA polymerase inhibition; Recombinant Pf-apPOL, molecular beacon fluorescence, 1.5 h; inhibition, % at 10 µM; hit rate 0.25% among 210,000
Numbers without * were called inactive; / = not tested or not shown; ! = not confirmed by another sample. Rule as the data show it: active = inhibition above about 50%; inactive = the rest.

SMILES	mHTT CaM bind	Pf apPOL block
Cc1ccnc(NC(=O)c2ccc(C(C)C)cc2)c1	-13.3	-4.9
O=C(Cn1cnc2scc(-c3ccccc3)c2c1=O)NCc1ccco1	19.1	-9.0
O=C1OC(c2cccc(I)c2)=N/C1=C/c1ccc([N+](=O)[O-])cc1	-4.0	-3.7
Cc1nn(-c2ccc(C(=O)NC3CCCC3)cn2)c(C)c1C	-1.0	-3.1
CCc1[nH]nc(-c2cccc(OC)c2)c1NC(=O)C1CCCC1	17.9	3.1
O=C(Nc1ccccc1O)c1cc(I)ccc1Cl	2.8	-17.2
COc1cccc(N2CCN3c4ccccc4CC(C(=O)NC(C)C)C3C2)c1 (stereo not drawn)	32.2	-1.5
Cc1cc2c(N3CCC(C(=O)Nc4ccc(F)c(F)c4)CC3)nccc2s1	5.0	-2.0
O=[N+]([O-])c1cc(C(F)(F)F)cc([N+](=O)[O-])c1N1CCCCC1	24.0	-2.0
CC(C)[C@H]1COCCS(=O)(=O)N1Cc1ccc(Cl)cc1	2.6	6.6
O=C(NCCCN1CCN(c2cccc(Cl)c2)CC1)C1CCN(c2ccncc2)CC1	95.3*	7.1
COCOCCn1cc(CN2CCS(=O)(=O)N(Cc3ccc(-c4ccc(F)cc4)cc3)C(C)C2=O)nn1 (stereo not drawn)	62.6*	14.0
O=c1c2ccccc2nc2c3ccccc3c(NCc3ccco3)nn12	65.0*	-2.1
CCN(CC)Cc1c(O)ccc2c(=O)c(-c3ccc(OC)c(OC)c3)coc12	-2.9	-6.0
O=C(Nc1cccc2cccnc12)C(=O)Nc1cccc2cccnc12	-2.0	2.0
COc1ccc(S(=O)(=O)Nc2ccccc2NS(=O)(=O)c2ccc(OC)cc2)cc1	5.9	3.0
CC(C)C[C@@H](CO)N(Cc1ccccc1)S(=O)(=O)N(Cc1ccccc1)[C@@H](CO)CC(C)C	99.9*	-2.7
COCCN1C(=O)N(c2ccc(F)cc2)C(=O)C1CC(=O)NCc1ccccc1 (stereo not drawn)	-10.3	-8.0
Cc1ccc(S(=O)(=O)NCC(O)Cn2c3ccccc3c3ccccc32)cc1 (stereo not drawn)	28.0	12.7
N#Cc1c(C(F)(F)F)cc(-c2cccs2)nc1SCC(=O)Nc1ccc([N+](=O)[O-])cc1	0.0	63.8*
CN(C)c1ccc(NC(=O)CN2CCN(C3c4ccccc4-c4ccccc43)CC2)cc1	36.0	-1.5
COc1cc(C2=N/C(=C\C=C\c3ccccc3)C(=O)O2)cc(OC)c1OC	61.0*	1.3
O=[N+]([O-])c1ccccc1CN1CCC(O)CC1	-4.6	-8.1
O=C(Cc1ccc(F)cc1)Nc1nnc(C2CC(=O)N(c3ccc(F)cc3)C2)o1 (stereo not drawn)	80.0*	-0.8
CCN1CCN(C(=O)Cn2cccc2-c2nc(-c3ccccc3)cs2)CC1	-6.7	-1.7
SMILES	mHTT CaM bind	Pf apPOL block
O=C(C1CC1)N1CCc2sc(S(=O)(=O)Nc3ccc(N4CCOCC4)cc3)cc2C1	4.3	-1.7
COc1cccc(NC(=O)CCc2cccc3[nH]ccc23)c1	18.6	-4.8
COc1ccc(S(=O)(=O)N2CCCC(C)C2)cc1 (stereo not drawn)	-5.7	-3.5
COc1cc(NC(=O)c2ccccc2)c(OC)cc1NC(=O)COc1ccccc1	58.6*	-2.5
COc1ccc(-n2nc3c(c2NC(=O)c2cccc(Cl)c2)CSC3)cc1	35.0	1.0
CC(Oc1ccccc1)C(=O)N1CCc2c(c(C(=O)NCc3ccccc3)nn2C)C1 (stereo not drawn)	55.0*	-6.8
CCCCCCNC(=O)C1CC(=O)N(CCc2c[nH]c3ccc(C)cc23)C1 (stereo not drawn)	11.3	-4.7
O=C(CCc1ccccc1)N1N=C(c2ccc(Cl)cc2)CC1(O)C(F)(F)F (stereo not drawn)	-8.0	-12.8
O=C1C(=O)N(CN2CCCCCC2)c2ccccc21	77.0*	-3.5
CCc1nc(C2CCN(C(=O)c3ccccc3)CC2)n[nH]1	-7.9	-5.2
Clc1ccccc1C1Cn2cnc(-c3nc(-c4ccccn4)no3)c2CO1 (stereo not drawn)	100.2*	-0.2
O=[N+]([O-])c1ccc(N2CCCC2)cc1Sc1cccc2cccnc12	101.0*	-1.9
O=C(c1ccco1)N1CCC(CCOc2ccccc2)CC1	8.1	0.8
COc1ccc(C2=NN(S(=O)(=O)c3ccccc3)C(c3ccc(OC)cc3)C2)cc1 (stereo not drawn)	1.0	4.0
COCOCCn1cc(CN2CCS(=O)(=O)N(Cc3ccc(-c4ccc(Cl)cc4)cc3)C(C)C2=O)nn1 (stereo not drawn)	14.5	-20.9
CC(C)NC1CCCc2c1[nH]c1ccc([N+](=O)[O-])cc21 (stereo not drawn)	11.8	-3.3
O=c1c2ccccc2nc2c3ccccc3c(NCc3cccnc3)nn12	80.0*	-11.1
O=C(Nc1cccc(N=Cc2cc(Cl)cc([N+](=O)[O-])c2O)c1)c1ccco1	68.0*	2.2
